The whole screen tested about 5,500 compounds, of which about 2,000 (36%) were called active. Roughly 18% stayed inconclusive and do not appear here. No stated cut-off is given here; in the data, active means normalized growth mostly below about 0.91 (no sharp cut-off); inconclusive means no clear call, values can overlap the other calls; inactive means mostly above about 0.92. Some of the results follow.
Assay: chemical genetic growth profiling, strain panel (AID 1159580);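 further: tested at 20 µM; growth read once vehicle control cultures reached saturation at 30 °C; 1 = growth at the plate median or of vehicle wells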
Conditions: S. cerevisiae deletion strains, growth OD
[1] = locus YAL013W, strain DEP1, stronger effect = lower value
[2] = locus YBR229C, strain ROT2, stronger effect = lower value
[3] = locus YDL101C, strain DUN1, stronger effect = lower value
[4] = locus YDR150W, strain NUM1, stronger effect = lower value
[5] = locus YEL061C, strain CIN8, stronger effect = lower value
[6] = locus YGR078C, strain PAC10, stronger effect = lower value
[7] = locus YHR030C, strain SLT2, stronger effect = lower value
[8] = locus YHR087W, strain rtc3, stronger effect = lower value
[9] = locus YJL187C, strain SWE1, stronger effect = lower value
[10] = locus YJR043C, strain POL32, stronger effect = lower value
[11] = locus YJR075W, strain HOC1, stronger effect = lower value
[12] = locus YLR039C, strain RIC1, stronger effect = lower value
[13] = locus YLR058C, strain SHM2 (second series), stronger effect = lower value
[14] = locus YLR085C, strain ARP6, stronger effect = lower value
[15] = locus YLR262C, strain YPT6, stronger effect = lower value
[16] = locus YML094W, strain GIM5, stronger effect = lower value
[17] = locus YMR219W, strain ESC1, stronger effect = lower value
[18] = locus YMR263W, strain SAP30, stronger effect = lower value
[19] = locus YNL153C, strain GIM3, stronger effect = lower value
[20] = locus YNL298W, strain CLA4 (second series), stronger effect = lower value
[21] = locus YNL322C, strain KRE1, stronger effect = lower value
[22] = locus YNR030W, strain Alg12, stronger effect = lower value
[23] = locus YOL006C, strain TOP1, stronger effect = lower value
[24] = locus YPL055C, strain LGE1, stronger effect = lower value
[25] = locus YPL241C, strain CIN2, stronger effect = lower value
[26] = locus YPR135W, strain CTF4, stronger effect = lower value

Measured: normalized growth

COc1cc(C=Nc2ccc(F)cc2)cc(OC)c1OC
inactive: [1] 0.995 | [2] 0.978 | [3] 1 | [4] 0.896 | [5] 0.986 | [6] 1 | [7] 1.02 | [8] 1.01 | [9] 0.998 | [10] 1.01 | [11] 0.954 | locus YKL190W, strain CNB1, stronger effect = lower value 0.98 | [12] 0.983 | [13] 1.02 | [14] 0.965 | [15] 0.98 | [16] 0.988 | [17] 0.985 | [18] 1.01 | locus YMR307W, strain GAS1, stronger effect = lower value 0.938 | [19] 1.01 | [20] 1 | [21] 0.979 | [22] 0.979 | [23] 1 | [24] 1.02 | [25] 0.997 | [26] 1.11

COc1cc(/C=N\NC(=S)NC2CC3CCC2C3)cc(OC)c1OC (stereo unspecified)
inactive: [1] 0.985 | [2] 1.01 | [3] 1 | [4] 0.998 | [5] 0.994 | [6] 1 | locus YGR229C, strain SMI1, stronger effect = lower value 1 | [7] 0.816 | [8] 1.03 | [9] 0.996 | [10] 1.02 | [11] 1.05 | [12] 0.97 | [13] 1.02 | [15] 1.05 | [16] 0.913 | [17] 1.02 | [18] 0.975 | [19] 1.01 | [20] 0.889 | [21] 1.01 | [22] 0.92 | [24] 0.923 | [25] 0.898 | [26] 0.843
active: [14] 0.653 | [23] 0.51

S=C(N/N=C\c1cccs1)NC1CC2CCC1C2 (stereo unspecified)
active: [7] 0.763 | locus YLR113W, strain HOG1, stronger effect = lower value 0.788 | locus YPL256C, strain CLN2, stronger effect = lower value 0.736
inactive: locus YAR019C, strain CDC15, stronger effect = lower value 0.943 | locus YBL105C, strain PKC1, stronger effect = lower value 0.94 | locus YBR135W, strain CKS1, stronger effect = lower value 0.959 | locus YBR136W, strain MEC1, stronger effect = lower value 0.95 | locus YBR160W, strain CDC28, stronger effect = lower value 0.954 | locus YDL017W, strain CDC7, stronger effect = lower value 0.941 | locus YDL028C, strain MPS1, stronger effect = lower value 0.958 | [3] 0.952 | locus YDL108W, strain KIN28, stronger effect = lower value 0.951 | locus YDL132W, strain cdc53, stronger effect = lower value 0.96 | locus YDL214C, strain PRR2, stronger effect = lower value 0.913 | locus YDR052C, strain DBF4, stronger effect = lower value 0.945 | locus YDR054C, strain cdc34, stronger effect = lower value 0.928 | locus YDR226W, strain ADK1, stronger effect = lower value 0.937 | locus YDR477W, strain SNF1, stronger effect = lower value 0.91 | locus YER123W, strain YCK3, stronger effect = lower value 0.938 | locus YER133W, strain GLC7, stronger effect = lower value 0.905 | locus YFL009W, strain cdc4, stronger effect = lower value 0.934 | locus YFL029C, strain CAK1, stronger effect = lower value 0.94 | locus YFR003C, strain YPI1, stronger effect = lower value 0.951 | locus YFR019W, strain FAB1, stronger effect = lower value 0.956 | locus YFR028C, strain CDC14, stronger effect = lower value 0.944 | locus YGR040W, strain KSS1, stronger effect = lower value 0.909 | locus YGR052W, strain FMP48, stronger effect = lower value 0.921 | locus YGR092W, strain DBF2, stronger effect = lower value 0.794 | locus YHR079C, strain IRE1, stronger effect = lower value 0.75 | locus YHR082C, strain KSP1, stronger effect = lower value 0.898 | locus YHR205W, strain SCH9, stronger effect = lower value 0.732 | locus YIL147C, strain SLN1, stronger effect = lower value 0.956 | locus YJL095W, strain BCK1, stronger effect = lower value 0.89 | locus YJL128C, strain PBS2, stronger effect = lower value 0.957 | locus YJL157C, strain FAR1, stronger effect = lower value 0.885 | locus YJR016C, strain ILV3, stronger effect = lower value 0.945 | locus YJR066W, strain TOR1 (second series), stronger effect = lower value 0.87 | locus YJR066W, strain TOR1, stronger effect = lower value 0.908 | locus YKL048C, strain ELM1, stronger effect = lower value 0.934 | locus YKL067W, strain YNK1, stronger effect = lower value 0.95 | locus YKL101W, strain HSL1, stronger effect = lower value 0.949 | locus YKL193C, strain SDS22, stronger effect = lower value 0.947 | locus YKL203C, strain TOR2, stronger effect = lower value 0.978 | locus YLR133W, strain CKI1, stronger effect = lower value 0.913 | locus YLR403W, strain SFP1, stronger effect = lower value 0.787 | locus YML070W, strain DAK1, stronger effect = lower value 0.927 | locus YMR001C, strain CDC5, stronger effect = lower value 0.944 | locus YMR205C, strain PFK2 (second series), stronger effect = lower value 0.946 | locus YMR277W, strain FCP1, stronger effect = lower value 0.946 | locus YNL006W, strain LST8, stronger effect = lower value 0.957 | locus YNL020C, strain ARK1, stronger effect = lower value 0.918 | locus YNL161W, strain CBK1, stronger effect = lower value 0.936 | locus YNL183C, strain NPR1, stronger effect = lower value 0.967 | locus YNL207W, strain RIO2, stronger effect = lower value 0.929 | locus YNL222W, strain SSU72, stronger effect = lower value 0.936 | locus YNL307C, strain MCK1 (second series), stronger effect = lower value 0.842 | locus YOL078W, strain AVO1, stronger effect = lower value 0.939 | locus YOL136C, strain PFK27, stronger effect = lower value 0.881 | locus YOR061W, strain CKA2, stronger effect = lower value 0.948 | locus YOR119C, strain RIO1, stronger effect = lower value 1.01 | locus YOR231W, strain MKK1, stronger effect = lower value 0.935 | locus YOR329C, strain SCD5, stronger effect = lower value 0.949 | locus YPL031C, strain PHO85, stronger effect = lower value 0.879 | locus YPL153C, strain RAD53, stronger effect = lower value 0.88 | locus YPL204W, strain HRR25, stronger effect = lower value 0.842 | locus YPL209C, strain IPL1, stronger effect = lower value 0.943 | locus YPR025C, strain CCL1, stronger effect = lower value 0.959 | locus YPR106W, strain ISR1, stronger effect = lower value 0.953 | locus YPR111W, strain DBF20, stronger effect = lower value 0.953 | strain NNK1, stronger effect = lower value 0.947 | strain TSCII, stronger effect = lower value 0.932
